CYP2C9 activ: increases human cytochrome P450 2C9 activity | P11712 | recombinant CYP2C9, luciferin-H conversion, luminescence; stronger effect = higher value; factor 1 = untreated enzyme, 0 = blocked | activation factor at 5 µM | 96,000 compounds, 1.4% hits;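 active means activation factor of 2 or more for CYP2C9 at a 5 µM dose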
PLAP act: human PLAP activation. activation fold at 20 µM. 96,000 compounds, 1.2% hits. P05187. purified PLAP enzyme, luminescent substrate read-out; stronger effect = higher value; in the data active means activation fold above about 2
Target sequence (P05187 whole entry, looked up): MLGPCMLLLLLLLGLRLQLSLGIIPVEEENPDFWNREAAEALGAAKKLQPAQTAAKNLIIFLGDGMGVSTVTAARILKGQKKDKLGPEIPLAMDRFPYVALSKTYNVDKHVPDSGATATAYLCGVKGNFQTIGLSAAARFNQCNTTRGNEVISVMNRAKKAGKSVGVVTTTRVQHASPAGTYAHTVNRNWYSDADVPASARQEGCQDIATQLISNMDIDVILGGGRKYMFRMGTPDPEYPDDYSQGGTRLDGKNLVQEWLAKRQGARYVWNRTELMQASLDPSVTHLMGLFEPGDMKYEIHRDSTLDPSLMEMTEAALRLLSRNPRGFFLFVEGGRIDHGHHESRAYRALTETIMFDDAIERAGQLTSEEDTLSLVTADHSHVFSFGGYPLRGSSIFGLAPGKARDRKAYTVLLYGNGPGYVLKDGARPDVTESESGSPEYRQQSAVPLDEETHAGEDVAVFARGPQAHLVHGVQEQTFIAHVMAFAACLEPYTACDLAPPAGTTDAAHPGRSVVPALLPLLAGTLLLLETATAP
CYP2C19 inh: blocks human cytochrome P450 2C19. P33261. CYP2C19 Supersomes, luciferin-H EGE luminescence, 30 min. inhibition, % at 5 µM. 96,000 compounds, 21% hits;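 active means CYP2C19 inhibition above a set limit at 5 µM in the primary screen, cut at about 50% in these data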
CYP2C19 activ: increases human CYP2C19 enzyme activity | P33261 | recombinant CYP2C19, luciferin-H EGE luminescence; stronger effect = higher value; 0 = fully inhibited enzyme, 1 = untreated enzyme | activation factor at 5 µM | 96,000 tested, under 10 active;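 active means activation factor of at least 2 at 5 µM in the primary screen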
CYP2C9 inh: human CYP2C9 inhibition | inhibition, % at 5 µM | 96,000 compounds, 20% hits | CYP2C9 Supersomes, luciferin-H conversion, luminescence | AID 777 | P11712;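 active means blocking of liver enzyme CYP2C9 beyond about 50% at 5 µM, limit read from the data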
Each line names hits and unclear results; the compound was inactive in the other large screens. A selection: hits, their analogues and other compounds. The true share with any hit is near 31%.

CCOC(=O)c1ccc(NC(=O)Nc2ccc(F)cc2)cc1	CYP2C9 inh 66.0
Cc1c(C(=O)OCc2ccccc2)[nH]c2c1C(=O)CC(c1ccco1)C2 (stereo not drawn)	CYP2C9 inh 88.7
CC(=O)OC1CC(C)N(C(=O)c2ccccc2)c2ccc(C)cc21 (stereo not drawn)	CYP2C19 inh 85.1
CC1=C(C#N)C(=O)OC(C)(C)C1	none
COC(=O)c1ccc(CSc2ncnc3c2nnn3-c2ccc(OC)cc2)o1	CYP2C19 inh 52, CYP2C9 inh 56
COc1ccccc1N(CC(=O)NCc1ccccn1)S(C)(=O)=O	none
COc1ccc(/C=N/Nc2nc3ccccc3o2)cc1O	PLAP act 2.1, CYP2C19 inh 50.8, CYP2C9 inh 52.4
COc1ccc(S(=O)(=O)N2CCN(Cc3ccc(Cl)cc3)CC2)cc1	CYP2C19 inh 62.6
Cc1occc1C(=O)NNC(=S)Nc1cccc([N+](=O)[O-])c1	PLAP act 2
CCOC(=O)CNC(=O)c1c(C)nn(-c2ccccc2)c1Cl	none
CS(=O)(=O)N(CC(=O)Nc1ccc2c(c1)OCO2)Cc1ccccc1	CYP2C19 inh 70.1
CCOc1ccc(-c2nc(CSc3nnc(C)s3)cs2)cc1OC	PLAP act 2.1
COc1ccc(OCc2nc(N)nc(Nc3ccc(C)cc3)n2)cc1	none
CN(C)c1ccc(Nc2nc(-c3cccnc3)cs2)cc1	CYP2C19 inh 81.4
CCOC(=O)c1ccc2c(c1)nc(COc1ccccc1C#N)n2CC	none
Cc1ccc(-c2ccc(S(=O)(=O)N3CCN(C)CC3)cc2)cc1	CYP2C9 inh 52
O=C(Nc1cc(Cl)cc(Cl)c1)c1cccc(OC(F)F)c1	none
COc1cc(Br)cc2cc(C(=O)N3CCCCC3C)c(=O)oc12 (stereo not drawn)	none
O=C(NCCN1CCN(c2cccc(Cl)c2)CC1)C1CCCN(S(=O)(=O)c2cnc[nH]2)C1 (stereo not drawn)	none
Cc1ccc(S(=O)(=O)N(C)CC(=O)Nc2ccncc2)cc1	CYP2C19 inh 100.0, CYP2C9 inh 62.8
CC1CCCN(C(=O)Cc2ccc(F)cc2)C1 (stereo not drawn)	CYP2C19 inh 73
CC(C)OC(=O)c1cccnc1SCc1cc(=O)n2ccccc2n1	CYP2C9 inh 52
O=S(=O)(c1ccccc1)N1CCN(c2ncccn2)CC1	CYP2C9 inh 61.9
CCN(CC)c1ccc(C2C(C(=O)OC)=C(C)NC(C)=C2C(=O)OC)cc1	none
CC1CCCC(NC(=O)CN(C)S(=O)(=O)c2cccc3cccnc23)C1C (stereo not drawn)	CYP2C9 activ 2.1, CYP2C19 inh 58.9
COC(=O)c1ccc(NC(=O)Cc2ccc(C)cc2)cc1	none
O=C(O)c1ccc(NC(=O)C2(c3ccccc3)CCOCC2)cc1	none
Cc1ccc(-n2nnnc2SCC(=O)c2cc(C)n(CC3CCCO3)c2C)cc1 (stereo not drawn)	none
CCOC(=O)C1CCN(S(=O)(=O)c2cccc(-c3cn4cc(Cl)ccc4n3)c2)CC1	CYP2C19 inh 76, CYP2C9 inh 67
CCNC(=S)N1CCN(C(c2ccccc2)c2ccccc2)CC1	CYP2C9 inh 91
Cc1nnc(NC(=O)CSc2nnc(-c3ccoc3C)n2CC(C)C)s1	none
Nc1nc(NCc2ccccc2)nc(-c2ccccc2)n1	CYP2C19 inh 80.1, CYP2C9 inh 78.3
COc1ccc(CCN(Cc2nc(-c3ccccc3)no2)Cc2nc(-c3ccccc3)no2)cc1OC	CYP2C19 inh 54, CYP2C9 inh 86
NS(=O)(=O)c1ccc(CNC(=O)NC2(c3ccccc3)CC2)cc1	none
O=C(Nc1ccccc1C(=O)N1CCCC1)c1cccc(S(=O)(=O)N2CCCCCC2)c1	CYP2C19 inh 54.2, CYP2C9 inh 80.2
Cc1sc2ncnc(NCCN3CCOCC3)c2c1C	none
COc1cccc(NC(=O)c2cnsn2)c1	none
CCSc1ccccc1C(=O)NCc1ccco1	none
Cc1cccc(C)c1NC(=O)Cn1cnc2c(=O)n(C)c(=O)n(C)c21	none
Cn1c(N2CCOCC2)c(/C=N/OC(=O)c2ccc(F)cc2)c2ccccc21	CYP2C9 inh 55.8
